This note sets out measurements from PubChem BioAssay (EPA / NIEHS).

The source made the active and inactive calls. The calls were made as follows: active = hit-call score of the fitted dose curve at least 0.9, where 1 is the maximum; inactive = score below 0.9.

The nature of this assay: UKN5_HCS_SBAD2_cell_viability: Viability Assessment in the University of Konstanz (UKN) Leist Lab Neurite Outgrowth Assay in human iPSC-derived immature Dorsal Root Ganglia Neurons (UKN5) (AID 2284056). Here is the method:
UKN5_HCS_SBAD2 is a cell-based, multiplexed-readout assay screening for neurite outgrowth and cell viability that uses SBAD2 (peripheral neurons differentiated from iPSC), a human peripheral nervous system cell line, with measurements taken at […] after chemical dosing in a microplate: 96-well plate. UKN5, also referred to as PeriTox, is an assay that uses human iPSC line SBAD2 as a model of peripheral neurons. Following 24 hr chemical exposures in multi-well plates, neurite area is evaluated as a marker of neurite outgrowth using high-content imaging of cells stained with calcein-AM. Cell viability is assessed using stain Hoechst H-33342.UKN5_HCS_SBAD2_cell_viability is an assay component measured from the UKN5_HCS_SBAD2 assay. It is designed to make measurements of enzyme activity, a form of viability reporter, as detected with Fluorescence intensity signals by HCS Fluorescent Imaging.The assay endpoint UKN5_HCS_SBAD2_cell_viability was analyzed with bidirectional fitting relative to DMSO as the negative control and baseline of activity. Using a type of viability reporter, gain or loss-of-signal activity can be used to understand viability effects. To generalize the intended target to other relatable targets, this assay endpoint is annotated to the cell cycle intended target family, where the subfamily is viability.
The previously differentiated immature peripheral neurons are thawed and seeded on Matrigel coated plates (1:40 diluted) in 75 ul medium composed of 75% N2-S medium and 25% KSR medium, supplemented with CHIR99021 (1.5 uM), SU5402 (5 uM) and DAPT (gamma-Secretase inhibitor IX, 5 uM) at a density of 100.000 cells/cm2. One hour after seeding, treatment compounds are added to the cells in 25 ul of similar to culture medium in which cells were seeded. 23 h after toxicant application, cells are live-stained with H-33342 and calcein-AM and incubated for 60 min. After 24 h of treatment (including staining), the cells are imaged using a high-content microscope (Cellomics VTI Array Scan).
In the case of `Clc1cc(Cl)c(-c2cc(Cl)c(Cl)c(Cl)c2Cl)cc1Cl`, the molecule was called inactive.

Take `[O-][Cl+3]([O-])([O-])O`: the result was inactive.

In the case of `CN1CC=C(c2ccccc2)CC1`, the result was inactive.

For the molecule `Brc1ccc(Oc2cc(Br)c(Br)cc2Br)c(Br)c1`, the call was inactive.

`O=[As](O)(O)O`: the AC50 is 4.31 µM (active).

Take `CN[C@@H](C)Cc1ccccc1`: the molecule was called inactive.

In the case of `CNC(C)Cc1ccc2c(c1)OCO2` (centres undefined), the molecule was classed as inactive.

As for `COC(=O)[C@H]1[C@@H](OC(=O)c2ccccc2)C[C@@H]2CC[C@H]1N2C`, the result was inactive.

On to `CC(=O)Oc1ccc2c3c1O[C@H]1[C@@H](OC(C)=O)C=C[C@H]4[C@@H](C2)N(C)CC[C@@]341`, for which the result was inactive.

With `CP(=O)(O)CCC(N)C(=O)O` (centres undefined), the result was inactive.

For the molecule `CC(=O)[O-].CC(=O)[O-].O.O.O.[Pb+2]`, the concentration at half-maximal activity (AC50) was 17.7 µM (active).

Consider `C[n+]1ccc(-c2cc[n+](C)cc2)cc1`, for which the molecule was classed as inactive.

For the molecule `[CH3][Sn]([CH3])([CH3])[Cl]`, the AC50 was 18.8 µM (active).

For `C[n+]1ccc(-c2ccccc2)cc1`, the result was inactive.

As to `CN1CC[C@]23c4c5ccc(O)c4O[C@H]2[C@@H](O)C=C[C@H]3[C@H]1C5`, the outcome was inactive.

Regarding `[Cd+2].[Cl-].[Cl-]`, the AC50 was 50 µM (active).

With `CNC1(c2ccccc2Cl)CCCCC1=O` (centres undefined), the result was inactive.

For the molecule `O=C1N[C@@H]2C(=C[C@H](O)[C@@H](O)[C@H]2O)c2cc3c(c(O)c21)OCO3`, the concentration at half-maximal activity (AC50) is 0.0303 µM (active).

For `CC1(C)[C@H](C(=O)O[C@H](C#N)c2cccc(Oc3ccccc3)c2)[C@@H]1C=C(Br)Br`, the AC50 was 115 µM (active).

Take `CC(C)CC(C)c1sccc1NC(=O)c1cn(C)nc1C(F)(F)F` (centres undefined): the call was inactive.

For the molecule `Brc1ccc(Oc2ccc(Br)cc2Br)c(Br)c1`, the molecule was classed as inactive.

Take `[CH3][Hg][Cl]`: the AC50 is 3.17 µM (active).

For `C/C(=C/C=C/[C@@H](C)C(=O)O)[C@H]1CN[C@H](C(=O)O)[C@H]1CC(=O)O`, the call was inactive.

In the case of `CC1(C)C(C=C(Cl)Cl)[C@H]1C(=O)O[C@H](C#N)c1cccc(Oc2ccccc2)c1` (some centres undefined), the call was inactive.

Usually AC50 stands for the midpoint of the concentration-response curve, whichever way the signal moves.
